SMILES strings stand for the structures.
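Note: kd values determined as follow-up on hits from a single-replicate KINOMEscan panel screen.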

For `COc1ccc(Nc2nccc(-c3ccc(NC(=O)c4cc5cc(F)ccc5[nH]4)cc3)n2)cc1` [GSK1229496], the Kd (in general, a measure of binding affinity in units of concentration) in the assay on CHEK1 is above 10 µM.
Compound `Cn1cncc1-c1cc2c(Nc3ccc(OCc4ccccc4)cc3)ncnc2cn1` [GW281179] displayed a Kd with CDKL1 above 10 µM.
`COc1ccc(Nc2nccc(N3CCC(NC(=O)C(C)c4ccc(Cl)cc4)CC3)n2)cc1` (stereo not shown) [GSK1379812] showed a Kd in the assay with CDKL5 above 10 µM.
Still for that read-out and setting: in the case of `O=C(Nc1n[nH]c2nc(-c3ccco3)c(Br)cc12)C1CCN(Cc2ccccc2)C1.O=C(O)[C@H](O)[C@@H](O)C(=O)O` (stereo not shown) [SB-742034] it was 1.1 µM.
In the assay with CDKL1, `NS(=O)(=O)c1cccc(N/C=C2\C(=O)Nc3ccc(S(=O)(=O)Cc4c(Cl)cccc4Cl)cc32)c1` [GSK398099] showed a Kd above 10 µM.
In the case of `Cn1cncc1C(=O)NC1CCN(c2ccnc(Nc3ccc(F)cc3)n2)C1` (stereo not shown) [GSK1379717], the Kd in the assay with CDKL1 and in the assay on CDKL3 was above 10 µM throughout.
As to `O=C(Nc1n[nH]c2nc(-c3cccs3)c(Br)cc12)C1CCCC1` [SB-743341], the Kd in the assay on CDKL2 came to 0.33 µM.
On to `COC(=O)c1cccc(NC(=O)NC2CCN(c3ccnc(Nc4ccc(F)cc4)n3)C2)c1` (stereo not shown) [GSK1379725], for which the Kd in the assay with CDKL2 was found to be 0.68 µM.
In turn, `COc1ccc(Nc2nccc(N3CCC(NC(=O)c4cc5ccccc5s4)C3)n2)cc1` (stereo not shown) [GSK1379738] registered a Kd in the assay with CHEK1 above 10 µM.
Still for that read-out and setting: in the case of `COc1cccc(C2=C(Nc3cc(Cl)c(O)c(Cl)c3)C(=O)NC2=O)c1` [SB-390767] it was above 10 µM.
In turn, `CNC(=O)c1ccc(C)c(-n2c(C)cc(OCc3ccc(F)cc3F)c(Br)c2=O)c1` gave an equilibrium dissociation constant (Kd) with CDKL1 above 10 µM.
In the case of `Cc1c(Cn2c(C)c(C)n3c(=O)cc(N4CCOCC4)nc23)cccc1C(F)(F)F` [GSK2328680], the Kd in the assay with CDKL1 was above 10 µM.
